Source: PubChem (The Scripps Research Institute Molecular Screening Center)
PME-1 inh: blocks human protein phosphatase methylesterase 1; inhibition, % at 5.9 µM; AID 2130; 320,000 compounds, 0.53% hits; Q9Y570; recombinant PME-1, FP-Rh probe fluorescence polarization;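 active means inhibition above the campaign mean of all compounds plus 3 SD, cut at about 26% in these data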;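 further: competitive labeling of PME-1 active site by serine hydrolase directed probe; 0% = PME-1 with DMSO and 100% = wells lacking PME-1 enzyme; inhibitors block probe labeling so polarization falls and inhibition rises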
Target sequence (Q9Y570 whole entry, looked up): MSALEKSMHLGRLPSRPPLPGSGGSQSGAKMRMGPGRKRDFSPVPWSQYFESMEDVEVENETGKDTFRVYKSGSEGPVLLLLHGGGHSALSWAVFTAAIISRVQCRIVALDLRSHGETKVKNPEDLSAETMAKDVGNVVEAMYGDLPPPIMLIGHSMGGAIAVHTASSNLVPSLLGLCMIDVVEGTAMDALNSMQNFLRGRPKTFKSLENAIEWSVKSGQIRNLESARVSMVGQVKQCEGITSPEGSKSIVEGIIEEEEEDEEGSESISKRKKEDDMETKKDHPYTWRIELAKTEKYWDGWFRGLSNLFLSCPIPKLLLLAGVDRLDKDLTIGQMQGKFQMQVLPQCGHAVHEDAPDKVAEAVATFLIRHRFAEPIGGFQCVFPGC
LYPLA1 inh: counter-screen for PME1 inhibitors: inhibitors of human LYPLA1; recombinant LYPLA1, FP-Rh probe fluorescence polarization; 320,000 compounds, 0.16% hits; inhibition, % at 5.9 µM; AID 2174;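 active means inhibition above the mean of all tested compounds plus 3 SD, set per campaign, cut at about 14% in these data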;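 further: inhibitors block serine hydrolase probe labeling of LYPLA1 so polarization falls; 0% = enzyme with DMSO and 100% = wells lacking LYPLA1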
Target sequence (O75608 whole entry, looked up): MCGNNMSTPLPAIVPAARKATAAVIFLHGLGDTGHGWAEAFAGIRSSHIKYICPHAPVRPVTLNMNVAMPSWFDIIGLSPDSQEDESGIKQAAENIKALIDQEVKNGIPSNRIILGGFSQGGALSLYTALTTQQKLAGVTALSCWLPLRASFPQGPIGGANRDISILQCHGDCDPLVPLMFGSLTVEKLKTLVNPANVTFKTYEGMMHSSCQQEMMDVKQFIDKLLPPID
Fam108B counter: counter-screen for RBBP9 inhibitors: inhibitors of mouse Fam108B. 300,000 compounds, 0.33% hits. recombinant Fam108B, FP-Rh probe fluorescence polarization. inhibition, % at 9.51 µM;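 active means inhibition above the screen mean inhibition plus 3 SD, computed separately per campaign, cut at about 18% in these data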;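 further: inhibitors lower polarization as less probe binds the enzyme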
PAD4 FP inh: inhibitors of human PAD4 | recombinant PAD4, RCA probe fluorescence polarization | Q9UM07 | 330,000 compounds, 0.41% hits | AID 485272 | inhibition, % at 6.36 µM;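 active means percent inhibition above a cutoff equal to the mean of all tested compounds plus 3 SD, cut at about 15% in these data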;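 further: 0% = PAD4 with RCA probe and DMSO and 100% = probe without PAD4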
LYPLA2 inh: counter-screen for PME1 inhibitors: inhibitors of human LYPLA2; O95372; recombinant LYPLA2, FP-Rh probe fluorescence polarization; inhibition, % at 5.9 µM; 320,000 compounds, 0.38% hits; AID 2177;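 active means inhibition above the screen-wide mean plus 3 SD, limit set per campaign, cut at about 26% in these data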;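 further: 0% = LYPLA2 with DMSO and 100% = wells lacking LYPLA2 enzyme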
GSTO1 counter: counter-screen for RBBP9 inhibitors: inhibitors of human GSTO1. P78417. recombinant GSTO1, activity-based probe fluorescence polarization. inhibition, % at 5.96 µM. 300,000 compounds, 1.1% hits. AID 1974;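 active means inhibition above the campaign mean inhibition plus 3 SD, cut at about 35% in these data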;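 further: 0% = GSTO1-1 with DMSO and 100% = wells lacking GSTO1-1 enzyme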
* = called active by the depositor; . = no result given. Only some compounds are listed: those with a hit (about 1.8% of all), similar ones and a draw of the others.

SMILES	PME-1 inh	LYPLA1 inh	Fam108B counter	PAD4 FP inh	LYPLA2 inh	GSTO1 counter
O=C(CN1CCN(C(=O)c2cncn2-c2ccccc2)CC1)Nc1ccccc1Cl	0.1	-0.9	.	-4.6	-0.5	.
O=C(COC(=O)c1cccnc1)c1ccc(Cl)c(Cl)c1	-6.1	-4.2	-3.7	-4.5	-4.3	36.1*
O=C(O)c1cccc(Nc2ccnc(Nc3cccc(C(=O)O)c3)n2)c1	-7.4	-1.7	-1.7	1.0	2.8	24.3
COc1cc(C=O)ccc1OCc1ccc(Cl)nc1	8.9	0.1	2.8	-0.5	10.8	9.5
Cc1nc(NC(=O)COC(=O)c2ccc(CO)cc2)c(Cl)cc1Cl	.	.	.	1.2	.	.
Cc1[nH]c2ccccc2c1/C=C/c1nc2ccccc2c(=O)n1CCO	70.2*	-1.7	12.4	6.8	1.0	-8.0
O=c1[nH]cc(N=Cc2cc(Cl)cc(Cl)c2O)c(=O)[nH]1	1.8	2.6	-0.6	-9.4	6.3	42.2*
COc1ccc(C(CNC(=O)c2ccc(OCc3c(C)noc3C)cc2)N2CCCC2)cc1 (stereo unspecified)	1.6	-1.8	.	1.4	-0.2	.
O=C(NCCc1ccccc1)C(c1cccs1)N(C(=O)CCl)c1ccc(Cl)cc1 (stereo unspecified)	1.2	1.8	0.8	13.5	-2.6	103.4*
C=CCn1c(SCC(=O)NC2CC2)nnc1C1CC1	-1.2	-0.4	1.0	-4.3	0.6	0.4
CC(=O)NCc1ccc(C(=O)CCl)cc1	-1.2	4.7	-0.7	4.3	-4.6	50.2*
Cc1c(C(=O)O)cccc1-c1ccc(/C=C2/NC(=O)N(c3ccccc3)C2=O)o1	6.9	2.6	0.5	-0.6	3.8	6.4
CCCCN(CCCC)CCNC(=O)c1cn(CC)c2ccc(S(=O)(=O)N(C)C3CCCCC3)cc2c1=O	82.5*	-0.6	1.0	0.6	4.8	1.8
O=c1[nH]c(C2CCN(S(=O)(=O)c3ccc(C(F)(F)F)cc3)CC2)nc2c1nnn2Cc1ccc(F)cc1	68.2*	-2.6	-3.4	5.6	1.6	-9.1
CCOc1ccc(NC2=C(OC)C(=O)c3ccccc3C2=O)cc1	9.0	0.9	5.5	-13.6	5.7	39.5*
CN1CCN(Cc2nc3c([nH]2)c(=O)[nH]c(=O)n3C)CC1	-7.4	3.9	0.0	-0.2	-1.1	36.3*
C[C@@H]1COC(=O)[C@@H](CC(=O)OC(C)(C)C)C/C=C\C[C@@H](CC(=O)N[C@H](CO)Cc2ccccc2)C(=O)N1	.	.	.	0.8	.	.
COC(=O)c1ccc(COc2ccccc2/C=N/NC(=O)c2cccnc2)cc1	6.3	-2.5	-9.7	-1.3	35.6*	-5.2
COc1cccc(NC(=O)Nc2ccc3c(c2)N(C)C(=O)CS3)c1	32.3*	-21.9	15.1	-6.2	3.0	-7.9
O=C(O)c1ccccc1O	-4.2	-2.2	-3.7	-8.9	-3.5	3.6
O=c1cc(-c2ccc(Cl)cc2)oc(=O)[nH]1	-7.4	-1.7	3.1	4.7	-1.2	-2.0
C/C(CCC(=O)O)=N/Nc1ccc([N+](=O)[O-])cc1[N+](=O)[O-]	0.6	0.9	-2.1	-10.3	0.7	38.0*
O=c1[nH][nH]c(-c2ccccc2O)c1C(C[N+](=O)[O-])c1cccc(Cl)c1 (stereo unspecified)	12.0	1.6	3.0	-11.7	2.0	36.1*
c1ccc(-c2oc3ncnc(NCCCn4ccnc4)c3c2-c2ccccc2)cc1	6.5	-1.3	-2.4	-1.8	-1.5	37.0*
Cc1ccc(C(=O)CSc2nnc(COc3ccccc3)o2)cc1	0.8	1.1	7.2	-0.7	3.4	37.1*
SMILES	PME-1 inh	LYPLA1 inh	Fam108B counter	PAD4 FP inh	LYPLA2 inh	GSTO1 counter
CC1=C(CC(=O)c2ccccc2)C(=O)c2ccccc2C1=O	6.6	0.5	4.1	4.0	6.6	50.9*
Cc1ccccc1NC(=O)CSc1nnc(CNC(=O)c2ccco2)n1C	-5.4	0.9	-4.4	-4.6	0.9	-7.8
COc1ccc(Nc2cnn(-c3nc4ccccc4s3)c(=O)c2Cl)cc1	29.1*	-2.8	1.6	-2.6	11.4	-5.3
CC(=O)Nc1ccc(S(=O)(=O)Nc2ccc3c(c2)CCC3)cc1	3.3	-0.2	-0.1	2.7	-4.2	34.9*
O=C(O)c1ccc(N/N=C/c2ccc(OC(=O)c3cccc(Cl)c3)cc2)cc1	40.6*	-2.6	2.8	4.9	41.2*	13.1
O=[N+]([O-])c1ccc(N/N=C/c2cccc(O)c2O)c(S(=O)(=O)N2CCOCC2)c1	31.4*	-10.7	-5.9	-3.3	-5.2	46.2*
O=C(c1cc(=O)[nH]c2ccccc12)N(Cc1nnc(-c2ccccc2Cl)o1)C1CC1	7.9	2.2	5.3	-4.4	3.5	0.2
Cc1ccc(NC(=O)CCNC(=O)c2ccc(Br)cc2)cc1S(=O)(=O)N1CCCCCC1	-5.1	-13.2	-3.0	0.4	-17.6	-10.1
O=C(NCCS(=O)(=O)N1CCC2(CC1)OCCO2)c1ccccc1	-1.8	4.1	0.4	2.7	-1.2	1.9
Cc1cc(C)c2c(N)c(-c3nc4ccccc4[nH]3)sc2n1	28.8*	-2.2	8.1	1.6	-5.2	4.3
Cc1c(C(=O)N/N=C/c2ccc(O)c(Br)c2)sc(N)c1C#N	28.8*	-1.3	6.8	-10.2	3.6	-23.2
CC(NC(=O)COC(=O)c1ccc([N+](=O)[O-])s1)c1ccccc1 (stereo unspecified)	7.8	-2.9	10.8	-9.9	2.9	44.5*
CCCCC1(C)NC(=O)N(CC(=O)Nc2ccc(Cl)cc2C)C1=O (stereo unspecified)	.	.	.	0.7	.	.
CC(C)S(=O)(=O)c1csc(NC(=O)Nc2cccc([N+](=O)[O-])c2)c1Cl	27.6*	-10.3	-14.3	-1.6	-6.9	-31.6
O=C(NNC(=O)c1ccccc1O)c1ccc(S(=O)(=O)Nc2ccccc2)cc1	6.2	0.6	-0.4	-0.3	-4.1	17.0
Cc1ccc(NC(=O)COC(=O)c2ccc([N+](=O)[O-])s2)c(C)c1	-0.4	-2.7	3.0	-10.3	2.7	35.0*
Cc1ccc(S(=O)(=O)NC2=C(N3CCN(c4ccccc4F)CC3)C(=O)c3ccccc3C2=O)cc1	10.8	0.9	7.8	1.3	-3.2	11.9
CN(C)C(=O)CN1CCN(C(=O)CCl)CC1	-6.3	-3.4	1.5	-5.1	-1.1	61.0*
COc1cccc(CNC(=O)c2cc(S(=O)(=O)N3CCOCC3)ccc2N2CCCC2)c1	3.1	-0.8	.	-2.3	2.7	.
COc1cccc(NC(=O)C2CCC(CNS(=O)(=O)c3ccc4c(c3)CC(C)N4C(C)=O)CC2)c1 (stereo unspecified)	7.2	-1.5	-0.6	4.2	4.2	35.3*
Cc1ccc(Nc2nnc(-c3ccc(N4CCOCC4)c([N+](=O)[O-])c3)c3ccccc23)cc1	48.0*	-10.7	5.4	-0.5	-15.3	-6.5
CS(=O)(=O)c1ccc(C(=O)Nc2ccc(-c3nc4ccccc4[nH]3)cc2)cc1	-19.9	-9.2	-9.3	-14.1	-11.9	-2.1
CC1CCN(C(=O)CCc2ccc(Oc3cc([N+](=O)[O-])cc([N+](=O)[O-])c3)cc2)CC1	7.2	4.2	4.4	-0.7	36.8*	-4.2
Cc1cccc(C)c1NS(=O)(=O)c1ccc(NC(=O)c2ccc(Cl)c([N+](=O)[O-])c2)cc1	33.3*	-1.4	-9.8	2.1	-39.4	-14.3
NC(=O)CN1CCN(c2cccc(Cl)c2)CC1	1.9	-1.9	2.0	-0.8	-4.3	2.5
Cc1ccccc1C(=O)O[C@H]1[C@H](Cc2ccccc2)NS(=O)(=O)[C@H]2CC3C=C[C@]12O3	.	.	.	0.2	.	.
